# PubChem BioAssay AID1626 (SRMLSC, 2009)
# Values joined by “and” are separate entries in the source; they are usually repeats but may differ in a detail not shown here. Equal values may be shown once. Out of some 220,000 compounds screened, about 2,000 (0.91%) were called active. Another 2% or so got no clear call; they are omitted. No stated cut-off is given here; in the data, inconclusive means inhibition above about 80% without an active follow-up result; inactive means below that; test concentration not stated here. Only a sample is shown. Potency and affinity values are given separately.
# Assay: M. tuberculosis H37Rv growth inhibitors, H37Rv strain (AID 1626);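 further: bacteria incubated seven days before Alamar blue readout; 0% = bacteria only wells and 100% = bacteria with antibiotic wells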
# Settings: stronger effect = higher value, concentration not given here
row,SMILES,inhibition
1,CC(Oc1ccc(Cl)cc1Cl)c1nc(-c2ccc(NC(=O)c3cccnc3)cc2)no1 (stereo unspecified),76.2% (inactive)
2,CC(Oc1ccc(Cl)cc1Cl)c1nc(-c2ccc(NC(=O)c3ccccn3)cc2)no1 (stereo unspecified),-3.67% (inactive)
3,CCCOc1ccc(-c2nc(OC)c3ccccc3n2)cc1,77% (inactive)
4,Nc1ccc(/C=C/C(=O)c2ccco2)cc1,78.3% (inactive)
5,O=C(/C=C/c1ccc(Br)cc1)c1ccc(NC(=O)c2ccco2)cc1,10.8% (inactive)
6,S=c1[nH]c2cc3ccccc3cc2[nH]1,73.9% (inactive) and 72.9% (inactive)
7,S=c1[nH]c2ccccc2[nH]1,-2.67% (inactive)
8,O=C(Cc1ccc(S(=O)(=O)N2CCCC2)s1)Nc1nc2c(s1)CCCC2,1.89% (inactive)
9,Cc1ccccc1COc1ccc(/C=C(\C#N)C(N)=O)cc1,6.69% (inactive)
10,CCOc1ccc(OCCN(C)Cc2ccccc2)cc1,4.01% (inactive)
11,COc1cc(-c2nc3ccc4ccccc4c3c3c2CCC3)ccc1O,20.8% (inactive)
12,Cc1cc(-c2cccc([N+](=O)[O-])c2)nc2ccc3ccccc3c12,-9.17% (inactive)
13,Oc1ccc(-c2nc3ccc4ccccc4c3c3c2CCC3)cc1O,1.26% (inactive)
14,COc1cc(-c2nc3ccc4ccccc4c3c3c2CCC3)cc(OC)c1OC,-4.59% (inactive)
15,Cc1ccc(/C=C/C(=O)NCc2ccncc2)cc1,7.66% (inactive)
16,Cn1c(N)c(C(=O)COC(=O)C2CCCC2)c(=O)n(C)c1=O,-2.87% (inactive)
17,Cc1ccc(S(=O)(=O)N(C)C)cc1NC(=S)NNC(=O)C(N)=O,1.54% (inactive)
18,CCCCCCC(=O)N(O)C1CC(=O)N(c2ccc(Cl)cc2)C1=O (stereo unspecified),7.87% (inactive)
19,CCOCCOC(=O)c1cccc(NC(=O)OCC)c1,-3.13% (inactive)
20,C=CCn1c(O)c(N=NC(=O)CNC(=O)/C=C/c2ccco2)c2ccccc21,-15.1% (inactive)
21,Cc1cc2ncn(/N=C/c3cccnc3)c2cc1C,7.38% (inactive)
22,O=[N+]([O-])c1ccc(O)c(/C=N/n2c(CO)nc3ccccc32)c1,-3.46% (inactive)
23,Cc1nc2ccccc2n1/N=C/c1cccnc1,-6.36% (inactive)
24,Cc1cc2ncn(/N=C/c3cc(Br)ccc3O)c2cc1C,-5.04% (inactive)
25,Cc1ccc(/C=N/n2c(C)nc3ccccc3c2=O)s1,-1.18% (inactive)
26,OCc1nc2ccccc2n1/N=C/c1cccs1,1.55% (inactive)

row,SMILES,inhibition
1,OCCN(CCO)CC(O)COc1ccc(C23CC4CC(CC(C4)C2)C3)cc1 (stereo unspecified),24.6% (inactive)
2,CCC1CCCCN1CCCNC(=O)Cn1nc(-c2ccc(C)cc2)ccc1=O (stereo unspecified),-8.72% (inactive)
3,O=C(CSc1nnc(-c2ccco2)n1Cc1ccco1)Nc1ccccc1,-2.58% (inactive)
4,Cc1cccc(NP(=O)(Oc2ccccc2F)Oc2ccccc2F)c1C,1.18% (inactive)
5,O=C(NCc1ccccc1)c1ccccc1-c1nc2ccccc2[nH]1,4.78% (inactive)
6,CCOC(=O)Cc1c(C)nc2c(-c3ccc(Cl)cc3)c(C)[nH]n2c1=O,78.8% (inactive)
7,Cc1ccc(-c2csc(NC(=O)CSc3nc(C)cc(=O)[nH]3)n2)cc1,1.91% (inactive)
8,OC(c1cc(C(F)(F)F)nc2c(Cl)cc(Cl)cc12)C1CCCCN1 (stereo unspecified),49.4% (inactive)
9,Clc1ccc(-c2cc(-c3nnc4n3CCCCC4)c3ccccc3n2)cc1,71.9% (inactive)
10,CCN(CC)S(=O)(=O)c1ccc(N2CCCC2)c(NC(=O)CC(C)(C)C)c1,-7.98% (inactive)
11,O=C(Nc1cc(Sc2ccccn2)cc([N+](=O)[O-])c1)c1ccc(Cl)cc1,7.55% (inactive)
12,COC(=O)c1cc(OC)c(OC)cc1NC(=S)Nc1cc(Cl)ccc1OC,-12% (inactive)
13,O=C(Nc1nc(-c2cc3ccccc3oc2=O)cs1)c1ccco1,-2.76% (inactive)
14,Nc1ccc(Nc2nc(-c3cc4ccccc4oc3=O)cs2)cc1,-8.26% (inactive)
15,CC1=C(C(=O)Nc2ccccc2)C2(CCCCC2)C(C#N)=C(S)N1,-2.79% (inactive)
16,Cc1ccc(S(=O)(=O)N(C)C)cc1NC(=O)COC(=O)CCC(=O)c1cccs1,0.54% (inactive)
17,COc1ccc2c(c1)c(C(=O)CN1CCN(C(=O)c3ccco3)CC1)c(C)n2C,3.66% (inactive)
18,COc1ccc(C(CC(=O)c2ccc(C)cc2)Nc2ccc([N+](=O)[O-])cc2)cc1 (stereo unspecified),13.5% (inactive)
19,Cc1ccc(NCC(=O)c2ccc([N+](=O)[O-])cc2)cc1,6.43% (inactive)
20,CC1(C)CC(=O)c2sc(N3CCCCC3)nc2C1,1.75% (inactive)
21,Fc1ccc(-c2nnn3c2nc(NCc2ccccc2)c2ccccc23)cc1,-3.18% (inactive)
22,COc1ccc(COC(=O)Nc2cc3c(C(F)(F)F)nn(C)c3s2)cc1,0.73% (inactive)
23,Cn1nc(C(F)(F)F)c2cc(NC(=O)OCc3ccc(F)cc3)sc21,-0.24% (inactive)
24,COc1ccc(CNC(=O)COC(=O)/C=C/c2ccc(Cl)cc2)cc1,2.04% (inactive)
25,COc1ccc(-c2nc(N)n(C(=O)c3ccccc3)n2)cc1,6.59% (inactive)
26,O=C(NC1CCCCCC1)c1ccc(=O)n(Cc2ccccc2)n1,-0.36% (inactive)

row,SMILES,inhibition
1,COC(=O)c1ccc2c(c1O)C(=O)c1ccccc1C2=O,1.91% (inactive)
2,CC(C)COC(=O)c1ccccc1C(=O)OCC(C)C,-10% (inactive)
3,CCOC(=O)c1c(C)oc2c1c(CN1CCN(CCO)CC1)c(O)c1ccccc12,3.65% (inactive)
4,O=C(CN1CC=C(c2ccccc2)CC1)NC(=O)NCc1ccco1,-3.79% (inactive)
5,Cc1ccc(OCC(O)CN2CCN(CC(O)COc3ccc(C)cc3)CC2)cc1 (stereo unspecified),2.23% (inactive)
6,Cc1ccc(OCC(O)Cn2c3ccccc3c3ccccc32)cc1 (stereo unspecified),72.7% (inactive)
7,COc1ccc(-c2cc3ccccc3n2CC(O)CN2CCN(CCO)CC2)cc1 (stereo unspecified),4.8% (inactive)
8,CCOc1ccc(CN2CCN(C(=O)c3ccccc3)CC2)cc1,0.42% (inactive)
9,O=C(c1ccco1)N1CCN(CC(O)Cn2c3ccccc3c3ccccc32)CC1 (stereo unspecified),1.44% (inactive)
10,OC(CN1CCN(c2ccccc2)CC1)Cn1c2ccccc2c2ccccc21 (stereo unspecified),11.9% (inactive)
11,COc1ccc(-c2cc3ccccc3n2CC(O)CN2CCCCC2)cc1 (stereo unspecified),3% (inactive)
12,OC(COc1ccccc1)Cn1c2ccccc2c2ccccc21 (stereo unspecified),41.6% (inactive)
13,O=C(N/N=C/c1c(Cl)cccc1Cl)c1ccccc1F,65.5% (inactive)
14,O=C(CNc1ccccc1)NN=C1CCCC1,-7.1% (inactive)
15,COc1cccc(CNC(=O)CCC2CCCN(C(=O)c3cscn3)C2)c1 (stereo unspecified),-1.29% (inactive)
16,CCOC(=O)N1CCN(C(=O)Nc2ccc(NC(=O)N3CCN(C(=O)OCC)CC3)cc2)CC1,-0.49% (inactive)
17,COc1ccccc1/C=C/C(=O)N1CCOCC1,-12.7% (inactive)
18,O=C(NCCCN1CCOCC1)/C(=C/c1ccc(F)cc1)NC(=O)c1ccccc1,-5.09% (inactive)
19,CC1(C)NC(=O)N(CC(=O)Nc2cc(S(=O)(=O)N3CCOCC3)ccc2N2CCOCC2)C1=O,0.65% (inactive)
20,C=CCNC(=O)NC(=O)COC(=O)[C@H](C)NS(=O)(=O)c1c(C)c(C)cc(C)c1C,0.16% (inactive)
21,COC(=O)c1ccc(Cn2cnc3c(cnn3-c3ccc(C)c(C)c3)c2=O)o1,-9.12% (inactive)
22,COc1ccc2c(c1)CCCN2C(N)=O,-8.08% (inactive)
23,C=CCn1c(SCc2csc(-c3ccc(Cl)cc3)n2)nnc1-c1ccccc1OC,7.93% (inactive)
24,C=CCn1c(SCC(=O)c2ccc(O)c(O)c2)nnc1-c1ccccc1OC,-2% (inactive)
25,COc1cc(NS(=O)(=O)c2ccc(NC(=O)NC3CCCCC3)cc2)nc(OC)n1,-5.16% (inactive)
26,Cc1cccc(C(=O)N2CCC(=O)N(C(COCc3cccc(Cl)c3)Cc3ccccc3)CC2)c1 (stereo unspecified),-0.5% (inactive)

row,SMILES,inhibition
1,O=C(CCN1C(=O)C2CCCCC2C1=O)Nc1nc(-c2ccccc2)cs1 (stereo unspecified),6.05% (inactive)
2,O=C(CCN1C(=O)C2CCCCC2C1=O)Nc1ccc(F)c(F)c1F (stereo unspecified),-4.84% (inactive)
3,CCOC(=O)C1(CC2CCCCO2)CCN(C(=O)NCc2ccccc2)CC1 (stereo unspecified),4.64% (inactive)
4,COc1ccc(-c2cc(C(F)(F)F)nc(N3CCOCC3)n2)cc1,-0.92% (inactive)
5,Nc1c(Cl)nc(-c2ccccc2)nc1Cl,0.39% (inactive)
6,c1ccc(-c2cnc(-c3ccccc3)nc2)cc1,-5.94% (inactive)
7,O=C(CCN1C(=O)C2C3C=CC(C3)C2C1=O)Nc1nccs1 (stereo unspecified),-5.43% (inactive)
8,O=C1CNC(=S)N1CCc1ccc(Cl)cc1,-6.23% (inactive)
9,CCc1ccccc1NC(=O)CN(C)C(=O)CSc1nn(-c2ccc(F)cc2)c(=S)s1,-11.2% (inactive)
10,COc1ccc(-c2nc(C(F)(F)F)c(OC)o2)cc1OC,-0.95% (inactive)
11,O=C(C1CCN(Cc2ccc(F)cc2)CC1)N1CCN(C/C=C/c2ccccc2)CC1,5.92% (inactive)
12,O=C(Nc1ccc(F)cc1)N1CCN(C/C=C/c2ccccc2)CC1,-13% (inactive)
13,COCCNC(=O)CN(C)S(=O)(=O)c1ccc(Br)cc1,-4.89% (inactive)
14,Cc1cc(C(=O)c2ccc(Cl)cc2)c(NC(=O)CCl)s1,73.2% (inactive)
15,CCc1cc(C(=O)c2ccc(C)cc2)c(NC(=O)CCl)s1,76.6% (inactive)
16,COc1cc(-c2nnc(SCC(=O)c3ccc(C)cc3)o2)cc(OC)c1OC,2.03% (inactive)
17,COc1ccc(-c2nnc(SCC(=O)N3CCOCC3)o2)cc1OC,-5.9% (inactive)
18,O=C(CSc1nnc(-c2cccnc2)o1)OC1CCCCC1,-4.83% (inactive)
19,O=C(CSc1nnc(-c2cccs2)o1)N1CCCCC1,1.5% (inactive)
20,COc1ccc(-c2nnc(SCC(=O)N3CCCC3)o2)cc1OC,-0.93% (inactive)
21,COc1ccc(OC)c(C(=O)CSc2nnc(-c3ccc(OC)c(OC)c3)o2)c1,-6.09% (inactive)
22,COc1ccc(-c2nnc(SCC(=O)N3CCCCC3)o2)cc1OC,5% (inactive)
23,O=C(CSc1nnc(-c2cccs2)o1)OCc1ccccc1,-0.9% (inactive)
